Measured values: PubChem BioAssay AID1159580 (chemical genetic matrix, 2015)
Out of some 5,500 compounds screened, about 2,000 (36%) were called active. Not shown: some 18% with an inconclusive outcome. Rule as the data show it: active = normalized growth mostly below about 0.91 (no sharp cut-off); inconclusive = no clear call, values can overlap the other calls; inactive = mostly above about 0.92. This is one part of the list.

Assay: chemical genetic growth profiling, strain panel (AID 1159580);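 also: tested at 20 µM; growth read once vehicle control cultures reached saturation at 30 °C; 1 = growth at the plate median or of vehicle wells; lower values mean less growth of the strain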
Conditions: growth OD

Measured: normalized growth

CCOC(=O)OC(C)OC(=O)C1N2C(=O)C(NC(=O)[C@H](N)c3ccccc3)C2SC1(C)C (stereo not given in full)
inactive: S. cerevisiae deletion strains, locus YJR075W, strain HOC1, hits give low values 0.966 | S. cerevisiae deletion strains, locus YKL009W, strain mrt4, hits give low values 0.946 | S. cerevisiae deletion strains, locus YKL068W, hits give low values 0.98 | S. cerevisiae deletion strains, locus YKL085W, strain MDH1 (second series), hits give low values 0.989 | S. cerevisiae deletion strains, locus YKL085W, strain MDH1, hits give low values 0.989 | S. cerevisiae deletion strains, locus YKL160W, strain elf1, hits give low values 0.966 | S. cerevisiae deletion strains, locus YKL190W, strain CNB1, hits give low values 0.975 | S. cerevisiae deletion strains, locus YKR001C, strain vps1, hits give low values 0.98 | S. cerevisiae deletion strains, locus YKR026C, strain gcn3, hits give low values 1.01 | S. cerevisiae deletion strains, locus YKR091W, strain srl3, hits give low values 0.977 | S. cerevisiae deletion strains, locus YLL001W, strain dnm1, hits give low values 0.96 | S. cerevisiae deletion strains, locus YLL026W, hits give low values 0.998 | S. cerevisiae deletion strains, locus YLL041C, strain sdh2, hits give low values 0.983 | S. cerevisiae deletion strains, locus YLR027C, strain aat2, hits give low values 0.984 | S. cerevisiae deletion strains, locus YLR039C, strain RIC1, hits give low values 0.991 | S. cerevisiae deletion strains, locus YLR058C, strain SHM2, hits give low values 0.963 | S. cerevisiae deletion strains, locus YLR102C, strain apc9, hits give low values 0.987 | S. cerevisiae deletion strains, locus YLR113W, strain HOG1, hits give low values 0.966 | S. cerevisiae deletion strains, locus YLR221C, strain rsa3, hits give low values 0.999 | S. cerevisiae deletion strains, locus YLR258W, strain gsy2, hits give low values 1 | S. cerevisiae deletion strains, locus YLR262C, strain YPT6 (second series), hits give low values 0.982 | S. cerevisiae deletion strains, locus YLR262C, strain YPT6, hits give low values 0.964 | S. cerevisiae deletion strains, locus YLR268W, strain sec22, hits give low values 0.988 | S. cerevisiae deletion strains, locus YLR320W, strain mms22, hits give low values 0.96 | S. cerevisiae deletion strains, locus YLR330W, strain CHS5, hits give low values 0.992 | S. cerevisiae deletion strains, locus YLR342W, strain FKS1 (second series), hits give low values 1.11 | S. cerevisiae deletion strains, locus YLR342W, strain FKS1, hits give low values 0.976 | S. cerevisiae deletion strains, locus YLR357W, strain rsc2, hits give low values 0.961 | S. cerevisiae deletion strains, locus YLR370C, strain arc18, hits give low values 0.982 | S. cerevisiae deletion strains, locus YLR371W, strain rom2, hits give low values 0.999 | S. cerevisiae deletion strains, locus YLR384C, strain iki3, hits give low values 0.974 | S. cerevisiae deletion strains, locus YLR418C, strain cdc73, hits give low values 0.978 | S. cerevisiae deletion strains, locus YML016C, strain PPZ1, hits give low values 0.986 | S. cerevisiae deletion strains, locus YML032C, strain rad52, hits give low values 0.962 | S. cerevisiae deletion strains, locus YML120C, strain ndi1, hits give low values 0.974 | S. cerevisiae deletion strains, locus YML124C, strain tub3, hits give low values 0.987 | S. cerevisiae deletion strains, locus YMR058W, strain fet3, hits give low values 0.977 | S. cerevisiae deletion strains, locus YMR078C, strain ctf18, hits give low values 0.994 | S. cerevisiae deletion strains, locus YMR125W, strain sto1, hits give low values 0.99 | S. cerevisiae deletion strains, locus YMR129W, hits give low values 0.992 | S. cerevisiae deletion strains, locus YMR205C, strain PFK2, hits give low values 0.966 | S. cerevisiae deletion strains, locus YMR223W, strain ubp8, hits give low values 0.986 | S. cerevisiae deletion strains, locus YMR231W, strain pep5, hits give low values 0.998 | S. cerevisiae deletion strains, locus YMR263W, strain SAP30, hits give low values 0.967 | S. cerevisiae deletion strains, locus YMR307W, strain GAS1, hits give low values 1.04 | S. cerevisiae deletion strains, locus YNL067W, strain RPL9B, hits give low values 0.945 | S. cerevisiae deletion strains, locus YNL071W, strain lat1, hits give low values 0.998 | S. cerevisiae deletion strains, locus YNL153C, strain GIM3, hits give low values 0.932 | S. cerevisiae deletion strains, locus YNL183C, strain NPR1, hits give low values 0.947 | S. cerevisiae deletion strains, locus YNL209W, strain ssb2, hits give low values 0.989 | S. cerevisiae deletion strains, locus YNL233W, strain BNI4, hits give low values 0.97 | S. cerevisiae deletion strains, locus YNL248C, strain rpa49, hits give low values 0.985 | S. cerevisiae deletion strains, locus YNL250W, strain rad50, hits give low values 0.968 | S. cerevisiae deletion strains, locus YNL271C, strain bni1, hits give low values 0.986 | S. cerevisiae deletion strains, locus YNL298W, strain CLA4, hits give low values 0.982 | S. cerevisiae deletion strains, locus YNL307C, strain MCK1, hits give low values 0.995 | S. cerevisiae deletion strains, locus YNL322C, strain KRE1 (second series), hits give low values 0.968 | S. cerevisiae deletion strains, locus YNL322C, strain KRE1, hits give low values 0.985 | S. cerevisiae deletion strains, locus YNR049C, strain mso1, hits give low values 0.976 | S. cerevisiae deletion strains, locus YNR052C, strain pop2, hits give low values 0.987 | S. cerevisiae deletion strains, locus YOL006C, strain TOP1, hits give low values 0.825 | S. cerevisiae deletion strains, locus YOL012C, strain htz1 0.766 | S. cerevisiae deletion strains, locus YOL147C, strain pex11, hits give low values 0.993 | S. cerevisiae deletion strains, locus YOR001W, strain rrp6, hits give low values 1.01 | S. cerevisiae deletion strains, locus YOR061W, strain CKA2, hits give low values 0.949 | S. cerevisiae deletion strains, locus YOR069W, strain VPS5, hits give low values 0.992 | S. cerevisiae deletion strains, locus YOR070C, strain gyp1, hits give low values 0.993 | S. cerevisiae deletion strains, locus YOR080W, strain dia2, hits give low values 0.975 | S. cerevisiae deletion strains, locus YOR083W, strain WHI5, hits give low values 0.967 | S. cerevisiae deletion strains, locus YOR106W, strain vam3, hits give low values 0.952 | S. cerevisiae deletion strains, locus YOR136W, strain idh2, hits give low values 0.974 | S. cerevisiae deletion strains, locus YOR144C, strain elg1, hits give low values 0.987 | S. cerevisiae deletion strains, locus YOR184W, strain ser1, hits give low values 0.985 | S. cerevisiae deletion strains, locus YOR231W, strain MKK1, hits give low values 0.978 | S. cerevisiae deletion strains, locus YOR265W, strain rbl2, hits give low values 0.993 | S. cerevisiae deletion strains, locus YOR270C, strain vph1, hits give low values 0.92 | S. cerevisiae deletion strains, locus YOR290C, strain snf2, hits give low values 0.985 | S. cerevisiae deletion strains, locus YOR316C, strain cot1, hits give low values 0.976 | S. cerevisiae deletion strains, locus YPL051W, strain arl3, hits give low values 0.99 | S. cerevisiae deletion strains, locus YPL055C, strain LGE1, hits give low values 0.881 | S. cerevisiae deletion strains, locus YPL078C, strain atp4, hits give low values 0.971 | S. cerevisiae deletion strains, locus YPL106C, strain sse1, hits give low values 0.955 | S. cerevisiae deletion strains, locus YPL240C, strain hsp82, hits give low values 1 | S. cerevisiae deletion strains, locus YPL256C, strain CLN2, hits give low values 0.978 | S. cerevisiae deletion strains, locus YPR119W, strain clb2, hits give low values 0.983 | S. cerevisiae deletion strains, locus YPR141C, strain kar3, hits give low values 0.978 | S. cerevisiae deletion strains, locus YPR163C, strain tif3, hits give low values 0.984 | S. cerevisiae deletion strains, locus YPR167C, strain met16, hits give low values 0.996 | S. cerevisiae deletion strains, strain wtn01, hits give low values 0.992 | S. cerevisiae strains, strain wild type, hits give low values 0.98
